In PubChem BioAssay one finds composite z-score and z-score data, which are given here for 19 compounds.

Experiment [1] deals with PRMT1 (protein arginine N-methyltransferase 1). Nature of the experiment: small molecules binding arginine methyltransferase PRMT1 – biochemical, small-molecule microarray, 635 nm fluorescence, primary screen (AID 1088).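 Also: binding of Prmt1 protein to compounds spotted on small-molecule microarray slides.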 As to conditions: higher = more signal.
The nature of experiment [2]: growth effects on S. cerevisiae YJM789 – YJM789 clinical isolate, OD600, 24 h, basal, primary screen (AID 1089).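 Also: growth of clinical yeast isolate S. cerevisiae YJM 789 seeded 1000 cells per well; test concentration not given here.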 As to conditions: higher = more signal, called active from +8 up or from −8 down.
A short description of experiment [3]: S. pombe growth modifiers, basal conditions – strain 972, OD600, 24 h, no modulator, primary screen (AID 1090).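 Also: basal condition with compound alone and no growth modifier present; test concentration not given here.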 To be noted: S. pombe 972 growth, higher = more signal, called active from +8 up or from −8 down.
Experiment [4] can be described thus: budding yeast growth modifiers under rapamycin – strain BY4716, OD600, 96 h, primary screen (AID 1091). Also: test concentration not given here. As to conditions: S. cerevisiae BY4716 + rapamycin, higher = more signal, called active from +8 up or from −8 down.
Experiment [5] concerns the target Torsin-1A-interacting protein 2 (Homo sapiens) (UniProt Q8NFQ8). Nature of the experiment: small molecules binding lysate-expressed LULL1 – cell lysate, human LULL1 lysate, 635/667 nm fluorescence, primary screen (AID 1092).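 Also: probe is lysate of COS7 cells overexpressing human LULL1; score merges per-feature 667 nm fluorescence with signal-to-noise.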 To be noted: small-molecule microarray, hLULL1 lysate binding, 635 nm fluorescence; higher = more signal.
A short description of experiment [6]: optical density change of DRC41 E. coli – strain DRC41, OD650, 24 h, E. coli filamentation project, primary screen (AID 1093).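 Also: MC1000 strain lacking acrAB efflux and sulA so SOS filamentation is blocked; test concentration not given here.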 To be noted: E. coli DRC41 growth, higher = more signal, called active from +8 up or from −8 down.
Experiment [7] in a line: probe aLefty2 binding to arrayed compounds – biochemical, biotinylated probe, 635/667 nm fluorescence, primary screen (AID 1094).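 Also: score merges spot fluorescence near 667 nm with spot signal-to-noise ratio.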 To be noted: small-molecule microarray, higher = more signal.
The subject of experiment [8] is Noggin (protein binding on small-molecule microarray). Nature of the experiment: small molecules binding Noggin protein – biochemical, 635/667 nm fluorescence, primary screen (AID 1095).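 Also: score merges 667 nm feature fluorescence with signal to noise over triplicate slides.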 To be noted: 635 nm fluorescence, higher = more signal.
Experiment [9] concerns the target Neurogenic locus notch homolog protein 3 (Homo sapiens) (UniProt Q9UM47). Nature of the experiment: small molecules binding NOTCH3 protein – biochemical, 635/667 nm fluorescence, primary screen (AID 1096). As to conditions: small-molecule microarray, 635 nm fluorescence, higher = more signal.
Experiment [10] is described as follows: probe aEGFR binding to arrayed compounds – biochemical, biotinylated probe, 635/667 nm fluorescence, primary screen (AID 1097).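 Also: probe is a biotinylated anti-EGFR antibody binding compounds printed on slides; score combines fluorescence near 667 nm and signal to noise of each spot.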 To be noted: small-molecule microarray, higher = more signal.

SMILES strings stand for the structures. The source made the active and inactive calls.

Chain of Neurogenic locus notch homolog protein 3 (Homo sapiens) (Q9UM47 whole entry, looked up): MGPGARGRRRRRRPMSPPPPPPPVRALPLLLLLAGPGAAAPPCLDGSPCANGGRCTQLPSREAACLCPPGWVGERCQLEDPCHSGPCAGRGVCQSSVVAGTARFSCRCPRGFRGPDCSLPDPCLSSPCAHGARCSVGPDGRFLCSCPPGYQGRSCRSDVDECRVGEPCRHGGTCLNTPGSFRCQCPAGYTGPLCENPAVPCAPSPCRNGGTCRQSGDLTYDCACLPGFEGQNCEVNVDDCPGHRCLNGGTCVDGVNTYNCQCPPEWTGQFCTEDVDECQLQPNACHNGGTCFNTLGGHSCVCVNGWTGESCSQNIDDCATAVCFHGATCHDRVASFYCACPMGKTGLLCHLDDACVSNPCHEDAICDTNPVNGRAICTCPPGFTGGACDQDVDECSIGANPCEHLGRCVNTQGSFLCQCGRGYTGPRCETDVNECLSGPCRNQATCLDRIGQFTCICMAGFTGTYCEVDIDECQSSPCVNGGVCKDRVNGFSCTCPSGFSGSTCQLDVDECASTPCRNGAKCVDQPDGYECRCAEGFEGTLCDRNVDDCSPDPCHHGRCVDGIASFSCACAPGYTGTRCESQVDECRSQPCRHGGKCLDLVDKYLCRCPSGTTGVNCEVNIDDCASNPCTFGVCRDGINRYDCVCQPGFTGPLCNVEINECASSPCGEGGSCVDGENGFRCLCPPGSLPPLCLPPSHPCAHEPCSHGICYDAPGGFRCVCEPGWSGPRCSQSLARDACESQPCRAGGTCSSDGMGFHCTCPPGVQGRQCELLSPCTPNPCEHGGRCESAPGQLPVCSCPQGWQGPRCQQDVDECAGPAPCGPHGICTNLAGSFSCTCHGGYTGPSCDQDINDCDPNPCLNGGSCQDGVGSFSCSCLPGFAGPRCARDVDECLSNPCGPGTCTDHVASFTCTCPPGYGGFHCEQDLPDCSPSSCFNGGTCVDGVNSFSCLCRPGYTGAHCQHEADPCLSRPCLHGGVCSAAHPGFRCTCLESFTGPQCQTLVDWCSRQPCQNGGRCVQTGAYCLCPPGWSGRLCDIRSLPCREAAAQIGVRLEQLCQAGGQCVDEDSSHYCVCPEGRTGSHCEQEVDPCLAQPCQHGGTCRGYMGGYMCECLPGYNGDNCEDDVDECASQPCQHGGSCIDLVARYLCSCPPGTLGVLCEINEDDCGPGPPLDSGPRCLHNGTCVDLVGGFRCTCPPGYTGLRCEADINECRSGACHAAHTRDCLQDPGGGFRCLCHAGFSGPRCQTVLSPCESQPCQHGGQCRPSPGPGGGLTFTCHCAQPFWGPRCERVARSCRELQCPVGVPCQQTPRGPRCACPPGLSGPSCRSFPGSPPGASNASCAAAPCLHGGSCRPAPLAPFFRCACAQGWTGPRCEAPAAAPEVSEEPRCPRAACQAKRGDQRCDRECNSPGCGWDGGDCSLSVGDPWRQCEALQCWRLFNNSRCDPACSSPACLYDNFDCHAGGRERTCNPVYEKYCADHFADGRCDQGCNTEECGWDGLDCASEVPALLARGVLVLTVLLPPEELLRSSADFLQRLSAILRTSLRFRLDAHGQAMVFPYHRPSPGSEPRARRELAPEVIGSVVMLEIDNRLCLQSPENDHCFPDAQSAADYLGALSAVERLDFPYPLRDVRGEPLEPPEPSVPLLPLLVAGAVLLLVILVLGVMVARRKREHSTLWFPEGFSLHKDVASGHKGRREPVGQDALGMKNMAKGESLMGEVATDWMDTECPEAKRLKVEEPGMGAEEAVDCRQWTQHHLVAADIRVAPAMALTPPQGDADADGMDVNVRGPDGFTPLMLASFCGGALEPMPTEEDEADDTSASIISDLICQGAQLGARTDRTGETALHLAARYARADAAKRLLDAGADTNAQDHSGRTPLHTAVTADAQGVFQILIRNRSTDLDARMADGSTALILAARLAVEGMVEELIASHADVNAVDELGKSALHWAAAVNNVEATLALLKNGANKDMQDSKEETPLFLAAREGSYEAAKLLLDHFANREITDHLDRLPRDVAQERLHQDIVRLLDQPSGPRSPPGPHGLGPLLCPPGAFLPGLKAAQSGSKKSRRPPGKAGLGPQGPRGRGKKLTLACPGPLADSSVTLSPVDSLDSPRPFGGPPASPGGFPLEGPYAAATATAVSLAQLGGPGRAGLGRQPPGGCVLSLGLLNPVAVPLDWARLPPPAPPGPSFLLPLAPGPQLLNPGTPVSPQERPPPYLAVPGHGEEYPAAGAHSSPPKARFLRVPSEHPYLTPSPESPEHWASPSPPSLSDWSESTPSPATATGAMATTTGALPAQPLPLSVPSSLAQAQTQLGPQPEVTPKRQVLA
Chain of Torsin-1A-interacting protein 2 (Homo sapiens) (Q8NFQ8 whole entry, looked up): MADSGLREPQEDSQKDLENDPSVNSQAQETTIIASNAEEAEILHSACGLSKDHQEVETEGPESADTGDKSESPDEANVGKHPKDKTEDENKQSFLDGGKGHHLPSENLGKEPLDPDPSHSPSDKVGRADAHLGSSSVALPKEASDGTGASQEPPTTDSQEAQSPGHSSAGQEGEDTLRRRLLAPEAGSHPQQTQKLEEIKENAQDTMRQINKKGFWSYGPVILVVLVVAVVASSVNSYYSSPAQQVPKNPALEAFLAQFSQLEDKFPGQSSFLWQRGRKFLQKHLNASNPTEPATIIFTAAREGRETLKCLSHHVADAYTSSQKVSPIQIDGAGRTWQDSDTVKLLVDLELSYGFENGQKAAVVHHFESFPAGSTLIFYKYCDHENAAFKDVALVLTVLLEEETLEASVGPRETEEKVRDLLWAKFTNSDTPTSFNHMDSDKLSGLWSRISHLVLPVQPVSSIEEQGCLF

As to `O=C(O)[C@@]1(Cc2ccccc2)COC(c2ccc(OCCCO)cc2)=N1`, the composite z-score in experiment [1] is -0.269; in experiment [5], 2.64; in experiment [7], -0.0915; in experiment [8], -0.66; in [9], -0.776; in experiment [10], -0.229. The z-score in experiment [2] was 0.661 (inactive); in experiment [3], 1.01 (inactive); in [4], 1.3 (inactive); in experiment [6] it was 0.598 (inactive).
In the case of `Cc1cc(C)c(C(O)C2C=CC3C(=O)N(c4ccccc4)C(=O)C3N2Nc2ccc([N+](=O)[O-])cc2)c(C)c1` (stereo not given), the composite z-score in experiment [1] was 1.54; in [5], 3.73; in experiment [7] it was 0.216; in experiment [8], 0.525; in experiment [9], 1.02; in experiment [10] it was 0.0225. In addition, the z-score in experiment [2] is -0.695 (inactive); in experiment [3] it was 0.957 (inactive); in experiment [4], 2.16 (inactive); in [6], 0.356 (inactive).
`COCCOC(=O)N1C(=O)[C@@]2(c3cc(C#CC4(O)CCCCCC4)ccc31)[C@H](C(=O)N1CCc3cc(OC)c(OC)cc3C1)[C@H]1C(=O)O[C@H](c3ccccc3)[C@H](c3ccccc3)N1[C@@H]2c1ccccc1OCCO`: the composite z-score in experiment [1] came to 1.54; in experiment [5] it was 1.39; in experiment [7], 0.226; in experiment [8] it was 1.29; in [9], 1.06; in experiment [10], 0.295. In addition, the z-score in [2] was 2.29 (inactive); in experiment [3], 1.05 (inactive); in experiment [4], 3.98 (inactive); in [6], 1.36 (inactive).
On to `COC(=O)[C@H]1N=C(c2ccc(OCCCO)cc2)O[C@H]1c1ccccc1CN=[N+]=[N-]`, for which the composite z-score in experiment [1] is 0.943; in [5], 1.84; in [7], 0.992; in experiment [8] it was -0.0277; in [9] it was 0.27; in experiment [10], -0.131. For the same compound, the z-score is -0.363 (inactive) in [2], -0.225 (inactive) in [3], 0.444 (inactive) in experiment [4] and 0.887 (inactive) in [6].
With `O=C1CSC(c2cccc([N+](=O)[O-])c2)N1c1ccccc1` (stereo not given), the composite z-score in experiment [1] was 0.0447; in [5] it was 0.517; in [7] it was -0.0163; in experiment [8], 0.36; in experiment [9], 0.201; in experiment [10] it was 0.0093. Besides, the z-score in [2] was -0.0876 (inactive); in [3] it was 0.616 (inactive); in experiment [4], 1.09 (inactive); in experiment [6], 0.666 (inactive).
Regarding `CO[C@H]1O[C@H](CO)[C@@H](OC(=O)Nc2cccc(F)c2)[C@H](OC(=O)Nc2ccc3c(c2)OCO3)[C@H]1OC(=O)Nc1ccc2c(c1)OCO2`, the composite z-score in experiment [1] was 1.55; in [5] it was 3.25; in experiment [7] it was -0.0025; in [8] it was 1.07; in experiment [9], 0.649; in experiment [10] it was -0.142. Besides, the z-score in experiment [2] was 1.38 (inactive); in experiment [3], 1.29 (inactive); in [4], 1.6 (inactive); in [6], 1.76 (inactive).
For the compound `[N-]=[N+]=NCc1ccccc1[C@H]1OC(c2ccc(OCCCO)cc2)=N[C@@]1(Cc1ccccc1N=[N+]=[N-])C(=O)NCCN1CCOCC1`, the composite z-score in experiment [1] was 1.54; in [5], 3.43; in experiment [7] it was 0.328; in [8] it was 0.476; in [9] it was 1.02; in experiment [10], -0.0205. Further, the z-score is 0.0051 (inactive) in experiment [2], -13.9 (active) in experiment [3], 0.355 (inactive) in [4] and 0.72 (inactive) in experiment [6].
Consider `COC(=O)[C@@]1(Cc2ccc(F)cc2)[C@@H]2[C@@H](CC(=O)[C@H]2CC(=O)C(=O)N2CCCC2)CN1C(=O)c1ccccc1`, for which the composite z-score in [1] was 1.27; in experiment [5], 3.67; in experiment [7], 0.299; in experiment [8], -0.413; in [9], 1.03; in experiment [10], 0.147. Further, the z-score was 0.347 (inactive) in [2], 1.57 (inactive) in [3], 3.52 (inactive) in experiment [4] and -0.708 (inactive) in experiment [6].
Regarding `O=C(Nc1cc(Br)ccc1C(=O)NCc1cccc(O)c1)c1ccccc1`, the composite z-score is 1.45 in experiment [1]; 2.5 in experiment [5]; -0.0291 in experiment [7]; -0.0072 in experiment [8]; 0.275 in [9]; -0.0947 in [10]. The z-score in experiment [2] was 1.06 (inactive); in experiment [3], -2.4 (inactive); in experiment [4], 0.537 (inactive); in experiment [6] it was 2.81 (inactive).
With `Cc1ccc(S[C@]2(C(=O)NCCN3CCOCC3)CC(=O)N(C3Cc4ccccc4C3)[C@@H]2c2ccc(CO)cc2)cc1`, the composite z-score was 1.42 in experiment [1]; 2.77 in experiment [5]; -0.0928 in experiment [7]; -1.11 in experiment [8]; -0.521 in experiment [9]; -0.222 in experiment [10]. Besides, the z-score in experiment [2] is -0.432 (inactive); in experiment [3] it was -0.291 (inactive); in experiment [4], -0.0611 (inactive); in experiment [6], 0.7 (inactive).
`O=C1C2C=CC(C(O)c3cccc4ccccc34)N(Nc3ccccc3)C2C(=O)N1c1ccccc1` (stereo not given): the composite z-score is 1.56 in [1]; 3.16 in [5]; 0.343 in experiment [7]; 0.428 in [8]; 1.04 in experiment [9]; -0.0271 in [10]. The z-score in experiment [2] was 0.487 (inactive); in [3], -0.251 (inactive); in [4], -0.0667 (inactive); in [6], -1.07 (inactive).
As for `COC(=O)c1ccc(OC)c(/C=C\CC(CCc2ccccc2)OC(=O)c2ccncc2)c1` (stereo not given), the composite z-score is -0.0105 in [1]; 0.673 in experiment [5]; 0.0224 in experiment [7]; 1.88 in experiment [8]; -0.169 in experiment [9]; -0.195 in experiment [10]. In addition, the z-score in experiment [2] was -0.272 (inactive); in [3] it was -1.34 (inactive); in [4] it was 3.39 (inactive); in experiment [6] it was 0.162 (inactive).
Regarding `O=C1C2C=CC(C(O)c3ccc(Br)cc3)N(Nc3ccccc3)C2C(=O)N1c1ccccc1` (stereo not given), the composite z-score in experiment [1] is 0.826; in [5] it was 2.12; in experiment [7] it was 0.228; in experiment [8], -0.325; in [9], 1.12; in experiment [10], -0.0123. For the same compound, the z-score was 0.379 (inactive) in experiment [2], 0.443 (inactive) in [3], 0.84 (inactive) in experiment [4] and -1.59 (inactive) in [6].
Turning to `CC(C)[Si](C#C[Si](C(C)C)(C(C)C)C(C)C)(O[C@H](C)c1cn(Cc2cccc(Cl)c2)nn1)C(C)C`, the composite z-score was 1.36 in experiment [1]; 1.04 in [5]; -0.148 in experiment [7]; 0.52 in experiment [8]; 0.902 in [9]; 0.0192 in [10]. Further, the z-score in experiment [2] was 0.487 (inactive); in [3], 0.115 (inactive); in experiment [4], -0.318 (inactive); in experiment [6], 2.18 (inactive).
For `COCCOC(=O)N1C(=O)[C@@]2(c3cc(C#Cc4ccc(OC)cc4)ccc31)[C@H](C(=O)N1CCc3cc(OC)c(OC)cc3C1)[C@H]1C(=O)O[C@H](c3ccccc3)[C@H](c3ccccc3)N1[C@@H]2c1ccc(O)cc1`, the composite z-score in experiment [1] was 1.55; in [5], 2; in [7], -0.23; in experiment [8], 0.614; in experiment [9], 1.14; in [10], -0.0197. For the same compound, the z-score in experiment [2] is 1.99 (inactive); in experiment [3], 1.71 (inactive); in [4] it was 2.29 (inactive); in experiment [6], 1.12 (inactive).
On to `Cc1ccc(C(C)CC(O)C2C=CC3C(=O)N(Cc4ccccc4)C(=O)C3N2n2cnnc2)o1` (stereo not given), for which the composite z-score in experiment [1] stood at 1.49; in [5] it was 2.51; in experiment [7], 1.1; in experiment [8], 0.0433; in experiment [9], 1.09; in [10], 0.778. The z-score in [2] was -3.19 (inactive); in experiment [3], -2.84 (inactive); in [4] it was -0.829 (inactive); in experiment [6] it was -1.56 (inactive).
`OCCCC1=CC(c2cccs2)N(Cc2cccc(OC(F)(F)F)c2)CC1` (stereo not given): the composite z-score in [1] is 0.532; in experiment [5], 0.365; in experiment [7] it was -0.0998; in experiment [8], 0.0008; in experiment [9], -0.602; in experiment [10] it was -0.115. In addition, the z-score was -2.28 (inactive) in experiment [2], -14.6 (active) in experiment [3], 1.15 (inactive) in [4] and -0.15 (inactive) in [6].
For the compound `COc1ccc(CCNC(=O)[C@@H]2c3ccccc3C(=O)N(Cc3ccccc3)[C@H]2c2ccc(CO)cc2)cc1`, the composite z-score was 1.55 in experiment [1]; 3.23 in [5]; 0.06 in experiment [7]; 0.107 in experiment [8]; 0.233 in [9]; -0.0978 in experiment [10]. The z-score was -1.34 (inactive) in [2], -0.586 (inactive) in experiment [3], -0.332 (inactive) in experiment [4] and 1.95 (inactive) in experiment [6].
As for `COc1ccc([Si](C)(C)[C@@H]2[C@@H](CCO)O[C@]3(C(=O)N(Cc4ccccc4)c4ccc(N5CCCCC5=O)cc43)[C@H]2C)cc1`, the composite z-score in experiment [1] is 1.56; in experiment [5] it was 2.06; in [7] it was -0.0151; in [8], 0.901; in experiment [9] it was 1.11; in [10] it was -0.0828. In addition, the z-score in experiment [2] is 3.43 (inactive); in experiment [3], -0.536 (inactive); in experiment [4] it was 4.86 (inactive); in experiment [6], 2.63 (inactive).
